Common to all, as to test: DAPPL (digital affinity profiling via proximity ligation, sequencing); 10 mM Tris-HCl pH 7.5, 50 mM NaCl, 1 mM DTT, 4% glycerol, room temperature, 30 min; GST-TFs on glutathione beads, 16-mer random dsDNA library, 0.1% formaldehyde crosslink after washing; high values mean tight binding
What all share (settings): protein: recombinant; tags: N-terminal GST; dsDNA, one strand shown

One experiment deals with T1, ELK1 (Homo sapiens, UniProt P19419 1-428).
T1 sequence: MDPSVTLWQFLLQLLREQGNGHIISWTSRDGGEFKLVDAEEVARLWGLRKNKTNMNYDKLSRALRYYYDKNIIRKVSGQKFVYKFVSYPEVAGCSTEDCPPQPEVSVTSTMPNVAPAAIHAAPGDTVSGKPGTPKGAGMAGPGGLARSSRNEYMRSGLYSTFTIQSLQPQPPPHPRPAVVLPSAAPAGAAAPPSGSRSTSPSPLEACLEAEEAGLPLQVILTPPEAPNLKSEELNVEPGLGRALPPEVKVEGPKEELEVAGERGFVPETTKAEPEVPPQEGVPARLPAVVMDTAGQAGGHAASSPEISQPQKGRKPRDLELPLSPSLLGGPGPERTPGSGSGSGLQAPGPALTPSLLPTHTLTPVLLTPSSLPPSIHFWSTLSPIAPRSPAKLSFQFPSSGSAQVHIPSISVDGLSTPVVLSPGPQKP
Summed up: (§1)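 Beads coated with glutathione captured GST-fused human transcription factors that had been expressed in yeast, and the factors were then given DNA barcodes and pooled with a tag-only sample. The pools were incubated with 200 nmole of a random double-stranded 16-mer DNA library in Tris/NaCl/DTT/glycerol buffer for 30 min at room temperature, washed, crosslinked with 0.1% formaldehyde and proximity-ligated with BsaI/T4 ligase at 37 °C for 1 h. PCR amplification and Illumina NextSeq500 sequencing came last. Binding signal is each hexamer's read frequency for a factor divided by its frequency for the tag-only sample.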

For the next experiment, the target named is T2, ERG (Homo sapiens, UniProt P11308 1-479).
T2 sequence: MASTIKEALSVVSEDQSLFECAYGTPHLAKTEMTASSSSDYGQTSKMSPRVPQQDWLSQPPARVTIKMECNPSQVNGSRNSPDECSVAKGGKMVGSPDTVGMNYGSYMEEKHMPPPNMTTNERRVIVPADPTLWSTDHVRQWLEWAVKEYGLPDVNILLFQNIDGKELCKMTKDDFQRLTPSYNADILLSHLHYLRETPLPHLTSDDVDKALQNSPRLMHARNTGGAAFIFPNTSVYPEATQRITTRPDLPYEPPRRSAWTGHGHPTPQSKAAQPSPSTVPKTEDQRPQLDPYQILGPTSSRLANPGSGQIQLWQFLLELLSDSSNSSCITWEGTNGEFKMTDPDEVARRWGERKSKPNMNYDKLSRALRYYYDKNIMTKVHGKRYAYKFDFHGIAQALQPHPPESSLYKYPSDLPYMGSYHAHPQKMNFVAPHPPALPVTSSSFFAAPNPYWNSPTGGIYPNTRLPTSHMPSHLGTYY
An outline of the steps:
as §1

Another experiment addresses ELF1 (Homo sapiens, UniProt P32519 1-619). An outline of the steps:
as §1

The target of the next experiment is T3, EHF (Homo sapiens, UniProt Q9NZC4 1-300).
T3 sequence: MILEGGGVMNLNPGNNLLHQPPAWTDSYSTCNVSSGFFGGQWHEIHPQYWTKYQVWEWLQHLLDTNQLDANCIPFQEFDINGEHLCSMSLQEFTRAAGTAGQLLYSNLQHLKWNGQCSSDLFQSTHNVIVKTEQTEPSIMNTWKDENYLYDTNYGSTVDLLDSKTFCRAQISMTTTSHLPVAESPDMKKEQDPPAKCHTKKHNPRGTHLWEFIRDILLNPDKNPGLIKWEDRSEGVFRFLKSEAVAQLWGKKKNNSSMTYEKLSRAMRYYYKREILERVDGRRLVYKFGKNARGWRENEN
Summed up: as §1

Another experiment deals with SPI1 (Homo sapiens, UniProt P17947 1-270). An outline of the steps:
as §1

The target of the next experiment is SPIB (Homo sapiens, UniProt Q01892 1-262). An outline of the steps:
as §1

The target in another experiment is ETV5 (Homo sapiens, UniProt P41161 1-510). An outline of the steps:
as §1

The target of the next experiment is ELF4 (Homo sapiens, UniProt Q99607 1-663). An outline of the steps: as §1
In a further experiment the target is T4, ELK4 (Homo sapiens, UniProt P28324-2 1-405).
T4 sequence: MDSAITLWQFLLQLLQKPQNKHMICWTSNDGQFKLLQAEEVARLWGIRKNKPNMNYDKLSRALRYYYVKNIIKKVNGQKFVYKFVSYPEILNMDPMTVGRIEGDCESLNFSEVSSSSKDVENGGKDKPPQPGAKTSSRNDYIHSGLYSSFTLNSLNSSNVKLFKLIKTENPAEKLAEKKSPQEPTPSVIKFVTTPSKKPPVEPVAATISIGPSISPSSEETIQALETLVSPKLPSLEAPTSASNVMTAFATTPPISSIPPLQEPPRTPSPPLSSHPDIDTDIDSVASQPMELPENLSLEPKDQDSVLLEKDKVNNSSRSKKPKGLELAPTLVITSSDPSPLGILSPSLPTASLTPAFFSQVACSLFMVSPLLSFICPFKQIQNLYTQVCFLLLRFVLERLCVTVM
An outline of the steps: as §1

The target in the next experiment is T5, ETV2 (Homo sapiens, UniProt O00321 1-342).
T5 sequence: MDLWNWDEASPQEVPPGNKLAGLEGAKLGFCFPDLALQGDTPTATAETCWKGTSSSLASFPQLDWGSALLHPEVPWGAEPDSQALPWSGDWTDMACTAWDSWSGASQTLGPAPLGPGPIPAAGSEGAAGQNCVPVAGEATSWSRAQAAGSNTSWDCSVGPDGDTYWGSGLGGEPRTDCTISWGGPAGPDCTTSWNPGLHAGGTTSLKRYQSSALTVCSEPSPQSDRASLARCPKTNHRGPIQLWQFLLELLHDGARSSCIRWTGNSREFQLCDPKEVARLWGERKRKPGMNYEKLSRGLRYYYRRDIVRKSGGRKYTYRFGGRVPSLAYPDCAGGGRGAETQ
An outline of the steps: as §1

The next experiment deals with ETV1 (Homo sapiens, UniProt P50549 1-477). An outline of the steps: as §1
The target in a further experiment is T6, ERF (Homo sapiens, UniProt P50548 1-548).
T6 sequence: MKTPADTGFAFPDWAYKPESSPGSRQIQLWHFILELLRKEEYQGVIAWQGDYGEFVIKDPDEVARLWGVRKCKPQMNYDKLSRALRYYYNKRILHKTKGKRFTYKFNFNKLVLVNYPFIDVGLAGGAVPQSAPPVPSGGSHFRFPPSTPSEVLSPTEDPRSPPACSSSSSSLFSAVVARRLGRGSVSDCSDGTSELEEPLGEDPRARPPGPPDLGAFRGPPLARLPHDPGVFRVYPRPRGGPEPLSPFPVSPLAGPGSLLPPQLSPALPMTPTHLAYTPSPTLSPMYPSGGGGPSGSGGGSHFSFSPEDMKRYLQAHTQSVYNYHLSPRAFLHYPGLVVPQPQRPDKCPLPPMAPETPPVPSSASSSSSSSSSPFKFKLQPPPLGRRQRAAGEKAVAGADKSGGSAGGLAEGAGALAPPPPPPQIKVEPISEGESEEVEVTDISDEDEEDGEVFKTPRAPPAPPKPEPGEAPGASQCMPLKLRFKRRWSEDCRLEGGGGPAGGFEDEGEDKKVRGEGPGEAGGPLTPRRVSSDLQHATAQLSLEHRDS
An outline of the steps:
as §1

The target of another experiment is T7, ETV3L (Homo sapiens, UniProt Q6ZN32 1-361).
T7 sequence: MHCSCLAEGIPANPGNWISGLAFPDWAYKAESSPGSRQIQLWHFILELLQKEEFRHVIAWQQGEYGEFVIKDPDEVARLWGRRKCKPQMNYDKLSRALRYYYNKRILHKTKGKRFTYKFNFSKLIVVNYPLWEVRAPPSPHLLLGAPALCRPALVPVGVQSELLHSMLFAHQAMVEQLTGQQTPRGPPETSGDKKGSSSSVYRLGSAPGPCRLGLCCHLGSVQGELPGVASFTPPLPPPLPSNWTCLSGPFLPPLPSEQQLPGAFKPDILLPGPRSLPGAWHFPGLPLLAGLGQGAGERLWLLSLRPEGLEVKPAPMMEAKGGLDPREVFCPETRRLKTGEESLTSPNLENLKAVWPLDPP
Summed up: as §1

For the next experiment, the target named is T8, ETS2 (Homo sapiens, UniProt P15036 1-469).
T8 sequence: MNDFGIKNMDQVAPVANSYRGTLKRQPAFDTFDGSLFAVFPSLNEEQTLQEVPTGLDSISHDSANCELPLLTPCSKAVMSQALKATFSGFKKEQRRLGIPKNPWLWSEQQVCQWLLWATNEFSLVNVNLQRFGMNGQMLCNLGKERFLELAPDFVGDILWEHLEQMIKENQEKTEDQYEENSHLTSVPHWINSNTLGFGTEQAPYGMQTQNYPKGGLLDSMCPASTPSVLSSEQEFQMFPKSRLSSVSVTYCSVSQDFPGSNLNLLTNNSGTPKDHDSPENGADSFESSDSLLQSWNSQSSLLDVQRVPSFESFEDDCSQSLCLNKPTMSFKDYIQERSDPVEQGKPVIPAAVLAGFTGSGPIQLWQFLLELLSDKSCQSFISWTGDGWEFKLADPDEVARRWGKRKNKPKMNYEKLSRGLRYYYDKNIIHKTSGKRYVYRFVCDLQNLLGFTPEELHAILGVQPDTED
An outline of the steps:
as §1

The target of a further experiment is T9, SPDEF (Homo sapiens, UniProt O95238 1-335).
T9 sequence: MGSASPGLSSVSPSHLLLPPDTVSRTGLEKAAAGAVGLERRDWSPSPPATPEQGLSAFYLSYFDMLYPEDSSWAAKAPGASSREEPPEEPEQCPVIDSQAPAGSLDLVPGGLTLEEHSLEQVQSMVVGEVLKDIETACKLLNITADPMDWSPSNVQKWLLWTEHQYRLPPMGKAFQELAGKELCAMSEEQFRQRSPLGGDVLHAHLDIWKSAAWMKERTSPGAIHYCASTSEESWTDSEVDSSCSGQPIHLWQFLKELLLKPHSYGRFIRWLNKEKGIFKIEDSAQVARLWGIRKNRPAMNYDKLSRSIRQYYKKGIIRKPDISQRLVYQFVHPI
Summed up:
as §1

Another experiment addresses T10, ETV7 (Homo sapiens, UniProt Q9Y603 1-341).
T10 sequence: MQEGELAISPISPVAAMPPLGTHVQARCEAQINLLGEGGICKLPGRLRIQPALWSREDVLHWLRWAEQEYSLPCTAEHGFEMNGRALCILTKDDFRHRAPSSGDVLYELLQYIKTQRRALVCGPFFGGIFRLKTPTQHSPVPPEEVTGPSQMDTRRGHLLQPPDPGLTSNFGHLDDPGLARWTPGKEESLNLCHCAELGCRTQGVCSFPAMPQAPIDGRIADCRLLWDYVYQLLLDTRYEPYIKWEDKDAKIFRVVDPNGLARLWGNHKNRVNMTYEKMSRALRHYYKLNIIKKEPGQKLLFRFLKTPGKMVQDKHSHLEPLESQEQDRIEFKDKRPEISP
Summed up: as §1

The target of another experiment is T11, ETV3 (Homo sapiens, UniProt P41162-2 1-143).
T11 sequence: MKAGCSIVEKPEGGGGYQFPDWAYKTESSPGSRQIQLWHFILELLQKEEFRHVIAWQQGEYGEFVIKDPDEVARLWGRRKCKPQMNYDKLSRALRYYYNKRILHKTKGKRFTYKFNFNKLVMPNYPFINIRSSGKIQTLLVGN
Summed up:
as §1

In the next experiment the target is ETV6 (Homo sapiens, UniProt P41212 1-452). An outline of the steps: as §1
Sequence of ETV6 (P41212 whole entry): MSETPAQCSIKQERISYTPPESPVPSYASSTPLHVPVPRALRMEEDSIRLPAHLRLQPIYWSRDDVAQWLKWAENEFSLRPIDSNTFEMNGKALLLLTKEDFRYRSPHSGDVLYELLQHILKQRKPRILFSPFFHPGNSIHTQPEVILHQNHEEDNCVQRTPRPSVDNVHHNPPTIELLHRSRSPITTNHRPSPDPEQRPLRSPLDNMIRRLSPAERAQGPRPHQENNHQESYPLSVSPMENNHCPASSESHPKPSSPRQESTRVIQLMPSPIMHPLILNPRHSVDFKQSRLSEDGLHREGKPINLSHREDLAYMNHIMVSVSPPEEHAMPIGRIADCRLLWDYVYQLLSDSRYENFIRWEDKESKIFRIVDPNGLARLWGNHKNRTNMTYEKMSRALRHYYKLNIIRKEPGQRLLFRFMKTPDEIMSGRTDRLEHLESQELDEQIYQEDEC

Sequence of SPIB (Q01892 whole entry): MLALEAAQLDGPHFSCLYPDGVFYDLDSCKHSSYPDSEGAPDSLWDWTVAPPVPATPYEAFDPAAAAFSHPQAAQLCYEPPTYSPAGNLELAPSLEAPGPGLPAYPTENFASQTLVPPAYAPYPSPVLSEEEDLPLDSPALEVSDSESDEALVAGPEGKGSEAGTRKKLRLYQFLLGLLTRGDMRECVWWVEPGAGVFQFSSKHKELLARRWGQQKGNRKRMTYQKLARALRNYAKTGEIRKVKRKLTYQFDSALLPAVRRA
Sequence of ETV5 (P41161 whole entry): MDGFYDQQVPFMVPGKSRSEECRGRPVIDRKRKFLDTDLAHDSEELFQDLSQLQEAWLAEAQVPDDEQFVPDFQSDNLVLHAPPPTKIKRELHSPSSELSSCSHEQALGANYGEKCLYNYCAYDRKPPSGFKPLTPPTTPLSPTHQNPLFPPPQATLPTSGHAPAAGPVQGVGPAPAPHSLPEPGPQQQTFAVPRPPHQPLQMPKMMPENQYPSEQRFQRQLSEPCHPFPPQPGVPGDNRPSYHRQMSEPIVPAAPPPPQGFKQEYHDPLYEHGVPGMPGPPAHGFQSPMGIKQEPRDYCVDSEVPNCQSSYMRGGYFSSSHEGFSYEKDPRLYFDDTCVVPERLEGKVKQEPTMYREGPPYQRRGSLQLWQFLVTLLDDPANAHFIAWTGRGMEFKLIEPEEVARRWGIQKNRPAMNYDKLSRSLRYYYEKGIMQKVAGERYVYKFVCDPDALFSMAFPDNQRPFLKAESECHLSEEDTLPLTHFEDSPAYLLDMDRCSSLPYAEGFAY
Sequence of ELF4 (Q99607 whole entry): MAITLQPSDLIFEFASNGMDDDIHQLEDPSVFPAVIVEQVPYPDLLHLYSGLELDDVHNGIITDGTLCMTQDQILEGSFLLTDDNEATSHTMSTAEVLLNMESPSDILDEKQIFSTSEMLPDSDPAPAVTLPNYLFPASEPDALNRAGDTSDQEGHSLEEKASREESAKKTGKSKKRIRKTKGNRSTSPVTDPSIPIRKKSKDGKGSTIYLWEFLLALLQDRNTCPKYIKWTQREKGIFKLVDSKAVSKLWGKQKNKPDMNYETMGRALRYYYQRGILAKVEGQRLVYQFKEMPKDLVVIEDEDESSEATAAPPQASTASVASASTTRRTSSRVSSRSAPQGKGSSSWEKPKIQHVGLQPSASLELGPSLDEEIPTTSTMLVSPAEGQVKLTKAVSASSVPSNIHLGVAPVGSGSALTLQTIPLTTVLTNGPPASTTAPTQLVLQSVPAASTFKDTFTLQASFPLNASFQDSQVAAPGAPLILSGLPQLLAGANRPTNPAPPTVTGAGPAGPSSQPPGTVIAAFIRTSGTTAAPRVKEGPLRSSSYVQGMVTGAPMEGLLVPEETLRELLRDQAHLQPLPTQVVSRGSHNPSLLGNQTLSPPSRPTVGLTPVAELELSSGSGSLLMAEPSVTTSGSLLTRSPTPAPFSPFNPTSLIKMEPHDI
Sequence of ELF1 (P32519 whole entry): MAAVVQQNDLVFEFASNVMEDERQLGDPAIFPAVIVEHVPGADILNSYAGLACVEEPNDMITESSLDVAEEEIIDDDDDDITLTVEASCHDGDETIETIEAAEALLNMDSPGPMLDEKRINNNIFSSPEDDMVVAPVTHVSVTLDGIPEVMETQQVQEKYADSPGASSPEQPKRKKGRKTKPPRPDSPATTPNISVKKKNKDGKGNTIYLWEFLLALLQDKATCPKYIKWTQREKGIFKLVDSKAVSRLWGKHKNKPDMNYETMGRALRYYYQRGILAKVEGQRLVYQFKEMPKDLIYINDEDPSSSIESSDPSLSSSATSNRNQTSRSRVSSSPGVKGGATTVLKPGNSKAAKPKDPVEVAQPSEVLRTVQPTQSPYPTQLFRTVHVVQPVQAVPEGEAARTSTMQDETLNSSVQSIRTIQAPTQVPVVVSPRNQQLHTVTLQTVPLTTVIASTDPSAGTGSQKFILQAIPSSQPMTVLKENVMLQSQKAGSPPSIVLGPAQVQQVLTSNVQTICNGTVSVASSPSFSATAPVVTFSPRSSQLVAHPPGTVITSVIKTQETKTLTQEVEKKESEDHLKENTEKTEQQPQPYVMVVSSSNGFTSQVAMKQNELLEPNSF
Sequence of ETV1 (P50549 whole entry): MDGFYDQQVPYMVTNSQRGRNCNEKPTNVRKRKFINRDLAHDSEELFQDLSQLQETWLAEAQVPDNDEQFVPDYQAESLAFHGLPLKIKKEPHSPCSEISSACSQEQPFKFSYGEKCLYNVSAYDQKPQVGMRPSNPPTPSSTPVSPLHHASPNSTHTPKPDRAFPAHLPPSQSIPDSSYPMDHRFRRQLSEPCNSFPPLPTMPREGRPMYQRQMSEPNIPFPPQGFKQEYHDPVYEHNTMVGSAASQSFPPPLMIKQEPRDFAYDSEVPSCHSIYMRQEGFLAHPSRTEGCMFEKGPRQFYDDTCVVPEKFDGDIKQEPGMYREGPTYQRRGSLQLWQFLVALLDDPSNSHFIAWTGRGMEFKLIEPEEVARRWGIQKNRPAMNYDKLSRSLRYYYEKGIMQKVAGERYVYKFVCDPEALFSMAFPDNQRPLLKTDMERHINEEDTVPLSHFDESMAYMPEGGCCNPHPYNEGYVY

As to CATGTT, the binding signal with ELK1 was 1.07 fold enrichment (6-mer frequency, TF over GST control); in the experiment with ERG, 1.04 fold enrichment (6-mer frequency, TF over GST control); with ELF1, 1.06 fold enrichment (6-mer frequency, TF over GST control); with EHF, 1.03 fold enrichment (6-mer frequency, TF over GST control); with SPI1 it was 1.04 fold enrichment (6-mer frequency, TF over GST control); in the experiment with SPIB, 1.03 fold enrichment (6-mer frequency, TF over GST control). Moreover, the binding signal with ETV5 is 1.03 fold enrichment (6-mer frequency, TF over GST control); with ELF4, 1.05 fold enrichment (6-mer frequency, TF over GST control); with ELK4, 1.1 fold enrichment (6-mer frequency, TF over GST control); with ETV2, 1.11 fold enrichment (6-mer frequency, TF over GST control); with ETV1 it was 1.15 fold enrichment (6-mer frequency, TF over GST control); with ERF, 1.05 fold enrichment (6-mer frequency, TF over GST control). For the same sequence, the binding signal is 1.06 fold enrichment (6-mer frequency, TF over GST control) in the experiment with ETV3L; 1.01 fold enrichment (6-mer frequency, TF over GST control) in the experiment with ETS2; 1.02 fold enrichment (6-mer frequency, TF over GST control) with SPDEF; 1.1 fold enrichment (6-mer frequency, TF over GST control) in the experiment with ETV7; 1.12 fold enrichment (6-mer frequency, TF over GST control) with ETV3; 1.1 fold enrichment (6-mer frequency, TF over GST control) with ETV6.

The values above are taken from PMC7862700, “An all-to-all approach to the identification of sequence-specific readers for epigenetic DNA modifications on cytosine”.
